# Laboratory results as given in PubChem BioAssay (NCI).
# The panel holds about 83,000 compounds, 20% with a hit somewhere; the sample as a whole holds those more often.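 Growth was measured after 48 h exposure to one concentration of compound in 96-well plates. Values under 10 count as active.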 Unmarked numbers belong to inactive results. Activity calls are given as the source filed them.
# System: CAKI-1 renal
# Assay: NCI-60 one-dose screen, 48 h (100 = growth as untreated, 0 = no growth, -100 = all killed)
# Details: 10 µM unless noted
row,SMILES,growth
1,O=C(NCCCN1CCOCC1)c1cccc(N2C(=O)/C(=C/c3ccc(F)cc3)SC2=S)c1,81.2%
2,CC(C)NC1CCC(Nc2ccnc3cc(Cl)ccc23)CC1 (stereo not drawn),121%
3,Fc1ccc(-c2nn(-c3ccccc3)cc2-c2nc3ccccc3o2)cc1,82.1%
4,COc1ccc(C/C(C)=C(/c2ccc(OCCN3CCCCC3)cc2)c2ccc(OC(=O)NCc3ccccc3)cc2)cc1,-95% (active)
5,Cn1cc(-c2nonc2-c2c[nH]c3ccc(Br)cc23)c2cc(Br)ccc21,24%
6,Cn1c(=O)c2c(nc(NC3=NS(=O)(=O)c4ccccc43)n2CC(=O)N2CCc3ccccc32)n(C)c1=O,92.7%
7,Clc1ccc(Nc2nnc(COc3ccccc3)c3ccccc23)cc1,15.4%
8,O=[N+]([O-])c1ccc(S(=O)(=O)N2CCN(C3=NS(=O)(=O)c4ccccc4N3c3ccccc3)CC2)cc1,84.6%
9,CCNC(=O)c1[nH]cc(-c2ccccc2)c1-c1cc(OC)c2c(c1OC)OCO2,74.7%
10,COCCn1c(-c2csc(-c3cn(C)c4ccc(OC)cc34)n2)cc2cccnc21,74.8%
11,S=C(Nc1ccc(-c2nc(N3CCOCC3)c3cccn3n2)cc1)Nc1cccnc1,60.6%
12,COc1cc(CNC(=O)CCCC/C=C/C(C)C)ccc1OCc1nnc(Nc2ccc([N+](=O)[O-])cc2)o1,33.6%
13,N#CC1=C(c2ccc(Cl)cc2)Nc2c(c(-c3ccc(Cl)cc3)nn2-c2ccccc2)C12C(=O)Nc1ccc(Cl)cc12 (stereo not drawn),35.8%
14,CCOC(=O)/C=C1\S/C(=N\Nc2cc(=O)[nH]c3ccc(Cl)cc23)N(c2ccccc2)C1=O,83.3%
15,COc1cccc(NC(=O)Cn2cc(CN3CCN(c4ccnc5cc(Cl)ccc45)CC3)nn2)c1,78%
16,COc1cc(N2C(=O)[C@H](O)C2c2ccc(SC)cc2)cc(OC)c1OC (stereo partly drawn),23.6%
17,CSc1nnc(-c2cnn3c2NC(c2ccccc2)C3)n1-c1ccc(C(F)(F)F)cc1 (stereo not drawn),32%
18,N=C(N)c1ccc(-c2ccc(-c3ccc(F)cc3)o2)o1,31.3%
19,CC1=NN(c2nc(SCC(=O)Nc3nc4ccc(C)cc4s3)nc(-c3ccccc3)c2C#N)C(=O)C1,87.3%
20,C/C(Nc1ccc(Cl)c(Cl)c1)=C1\CCOC1=O,57.7%

row,SMILES,growth
1,N#Cc1cccc(-c2c(-c3ccc4ccccc4c3)oc3ccccc3c2=O)c1,45.5%
2,CC(C)N1CCN(Cc2ccc3c(NNC(=O)c4ccccc4)nc4cc(F)ccc4n23)CC1,12.5%
3,O=S(=O)(NCCCNc1nccc(-c2c(-c3ccc(F)c(O)c3)nc3occn23)n1)c1ccccc1,96.5%
4,O=C1NCCC12CCN(c1c(Cl)cncc1-c1ccc(O)cc1)CC2,90.3%
5,Cc1cccnc1NC(=S)Nc1ncccc1C,70.7%
6,COc1ccc2c3c([nH]c2c1)C(=O)c1nc(C)ccc1C3=O,51.8%
7,CC1Cc2c(Cl)ncnc2N(C)c2ccc(F)cc21 (stereo not drawn),91%
8,O=C1c2cc(Cl)ccc2S(=O)(=O)c2c(NCCCNCCO)nc3ccccc3c21,6.57% (active)
9,O=C(c1ccc(Cl)cc1)N1CCN(c2ccnc3cc(Cl)ccc23)CC1,85.7%
10,Cc1nnc(NC(=O)c2nc(S(=O)(=O)Cc3ccc(F)cc3)ncc2Cl)s1,-86.3% (active)
11,COc1ccc2[nH]cc(-c3nc(-c4cn(C)c5c(Cl)nccc45)cs3)c2c1,60.2%
12,COc1ccc(/C(C)=C(/c2ccc(OCCCN(C)C)cc2)c2ccc(OC(=O)Cc3ccccc3)cc2)cc1,92.9%
13,CCOc1nc(-c2ccccc2)cc2c(O)c(C(=O)NN)[nH]c(=O)c12,109%
14,Cn1c(=O)c2[nH]c(N/N=C/c3ccccc3Br)nc2n(C)c1=O,93.4%
15,Clc1ccc(Sc2cnc(-c3ccccc3)o2)cc1,90.2%
16,O=C(Nc1nn(-c2ccc(Cl)cc2Cl)nc1-c1ccccc1)c1ccccc1,85.1%
17,Cc1ccc(/C=N/Nc2nc(Nc3ccccc3)nc(-n3nc(C)cc3C)n2)cc1,-21.1% (active)
18,O=C(Nc1cc(Cl)ccc1O)c1ccc(Nc2ccnc(C(F)(F)F)c2)cc1,58.7%
19,CC(C)(C)c1cc(-c2nc3ccc(N4CCN(S(C)(=O)=O)CC4)cc3[nH]2)cc(C(C)(C)C)c1O,75.5%

# System: A498 renal
# Assay: as above
# Details: 10 µM unless noted
row,SMILES,growth
1,O=C(NCCCN1CCOCC1)c1cccc(N2C(=O)/C(=C/c3ccc(F)cc3)SC2=S)c1,51.6%
2,CC(C)NC1CCC(Nc2ccnc3cc(Cl)ccc23)CC1 (stereo not drawn),89.2%
3,Fc1ccc(-c2nn(-c3ccccc3)cc2-c2nc3ccccc3o2)cc1,45.4%
4,COc1ccc(C/C(C)=C(/c2ccc(OCCN3CCCCC3)cc2)c2ccc(OC(=O)NCc3ccccc3)cc2)cc1,-97.1% (active)
5,Cn1cc(-c2nonc2-c2c[nH]c3ccc(Br)cc23)c2cc(Br)ccc21,28%
6,Cn1c(=O)c2c(nc(NC3=NS(=O)(=O)c4ccccc43)n2CC(=O)N2CCc3ccccc32)n(C)c1=O,58.9%
7,Clc1ccc(Nc2nnc(COc3ccccc3)c3ccccc23)cc1,-17.3% (active)
8,O=[N+]([O-])c1ccc(S(=O)(=O)N2CCN(C3=NS(=O)(=O)c4ccccc4N3c3ccccc3)CC2)cc1,105%
9,CCNC(=O)c1[nH]cc(-c2ccccc2)c1-c1cc(OC)c2c(c1OC)OCO2,77.1%
10,COCCn1c(-c2csc(-c3cn(C)c4ccc(OC)cc34)n2)cc2cccnc21,60.8%
11,S=C(Nc1ccc(-c2nc(N3CCOCC3)c3cccn3n2)cc1)Nc1cccnc1,-13.3% (active)
12,COc1cc(CNC(=O)CCCC/C=C/C(C)C)ccc1OCc1nnc(Nc2ccc([N+](=O)[O-])cc2)o1,56.8%
13,N#CC1=C(c2ccc(Cl)cc2)Nc2c(c(-c3ccc(Cl)cc3)nn2-c2ccccc2)C12C(=O)Nc1ccc(Cl)cc12 (stereo not drawn),51.6%
14,CCOC(=O)/C=C1\S/C(=N\Nc2cc(=O)[nH]c3ccc(Cl)cc23)N(c2ccccc2)C1=O,115%
15,COc1cccc(NC(=O)Cn2cc(CN3CCN(c4ccnc5cc(Cl)ccc45)CC3)nn2)c1,104%
16,COc1cc(N2C(=O)[C@H](O)C2c2ccc(SC)cc2)cc(OC)c1OC (stereo partly drawn),-1.79% (active)
17,CSc1nnc(-c2cnn3c2NC(c2ccccc2)C3)n1-c1ccc(C(F)(F)F)cc1 (stereo not drawn),46.8%
18,N=C(N)c1ccc(-c2ccc(-c3ccc(F)cc3)o2)o1,37.1%
19,CC1=NN(c2nc(SCC(=O)Nc3nc4ccc(C)cc4s3)nc(-c3ccccc3)c2C#N)C(=O)C1,101%
20,C/C(Nc1ccc(Cl)c(Cl)c1)=C1\CCOC1=O,93.5%

row,SMILES,growth
1,N#Cc1cccc(-c2c(-c3ccc4ccccc4c3)oc3ccccc3c2=O)c1,43.4%
2,CC(C)N1CCN(Cc2ccc3c(NNC(=O)c4ccccc4)nc4cc(F)ccc4n23)CC1,-15.8% (active)
3,O=S(=O)(NCCCNc1nccc(-c2c(-c3ccc(F)c(O)c3)nc3occn23)n1)c1ccccc1,101%
4,O=C1NCCC12CCN(c1c(Cl)cncc1-c1ccc(O)cc1)CC2,85%
5,Cc1cccnc1NC(=S)Nc1ncccc1C,115%
6,COc1ccc2c3c([nH]c2c1)C(=O)c1nc(C)ccc1C3=O,67.6%
7,CC1Cc2c(Cl)ncnc2N(C)c2ccc(F)cc21 (stereo not drawn),101%
8,O=C1c2cc(Cl)ccc2S(=O)(=O)c2c(NCCCNCCO)nc3ccccc3c21,57.3%
9,O=C(c1ccc(Cl)cc1)N1CCN(c2ccnc3cc(Cl)ccc23)CC1,55.6%
10,Cc1nnc(NC(=O)c2nc(S(=O)(=O)Cc3ccc(F)cc3)ncc2Cl)s1,115%
11,COc1ccc2[nH]cc(-c3nc(-c4cn(C)c5c(Cl)nccc45)cs3)c2c1,16%
12,COc1ccc(/C(C)=C(/c2ccc(OCCCN(C)C)cc2)c2ccc(OC(=O)Cc3ccccc3)cc2)cc1,83.1%
13,CCOc1nc(-c2ccccc2)cc2c(O)c(C(=O)NN)[nH]c(=O)c12,115%
14,Cn1c(=O)c2[nH]c(N/N=C/c3ccccc3Br)nc2n(C)c1=O,92.9%
15,Clc1ccc(Sc2cnc(-c3ccccc3)o2)cc1,63.5%
16,O=C(Nc1nn(-c2ccc(Cl)cc2Cl)nc1-c1ccccc1)c1ccccc1,116%
17,Cc1ccc(/C=N/Nc2nc(Nc3ccccc3)nc(-n3nc(C)cc3C)n2)cc1,58.5%
18,O=C(Nc1cc(Cl)ccc1O)c1ccc(Nc2ccnc(C(F)(F)F)c2)cc1,35.8%
19,CC(C)(C)c1cc(-c2nc3ccc(N4CCN(S(C)(=O)=O)CC4)cc3[nH]2)cc(C(C)(C)C)c1O,99.4%
